From the supplement of paper PMC6555819

Tests used:
Assay in all cases: PBM binding z-score (relative to random genomic background probes); higher = stronger binding; sequences stand for … in GC…GCGATTGACAGCGTAGAATGAAGG
[1] = system: PPARg:RXRa DBDmut IVT, anti-RXR (DBD mutation: RXRa K156A/R161A, NR concentration 270 nM, RXRa partner concentration 90 nM)
Summary of the method: (§1)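 On custom Agilent 4×180K arrays, double-stranded probes with 34-nt variable regions carried direct-repeat seeds, single-nucleotide variants, half-site ablations or random human genomic background. Ligand-free nuclear receptor dimers were applied for 1 h, and binding was read with antibodies against each partner (one per run). Binding z-scores come from regression-normalized fluorescence, with the random background probes as reference.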

[2] = system: PPARg:RXRa IVT, anti-PPARg (NR concentration 270 nM, RXRa partner concentration 90 nM)
Summary of the method: as §1

[3] = system: PPARg DBDmut:RXRa IVT, anti-PPARg (DBD mutation: PPARg1 K132A/R137A, NR concentration 270 nM, RXRa partner concentration 90 nM)
Summary of the method: as §1

[4] = system: PPARg DBDmut IVT, anti-PPARg (DBD mutation: PPARg1 K132A/R137A, NR concentration 270 nM)
Summary of the method: as §1

[5] = system: PPARg homodimer (NR concentration 180 nM)
Summary of the method: as §1

[6] = system: PXR:RXRa (NR concentration 270 nM, RXRa partner concentration 90 nM)
Summary of the method: as §1

[7] = system: PXR homodimer (NR concentration 270 nM)
Summary of the method: as §1

[8] = system: RARa:RXR (NR concentration 270 nM, RXRa partner concentration 90 nM)
Summary of the method: as §1

[9] = system: RARa homodimer (NR concentration 270 nM)
Summary of the method: as §1

[10] = system: RARb:RXRa (NR concentration 270 nM, RXRa partner concentration 90 nM)
Summary of the method: as §1

Sequence	PBM binding z-score [1]	PBM binding z-score [2]	PBM binding z-score [3]	PBM binding z-score [4]	PBM binding z-score [5]	PBM binding z-score [6]	PBM binding z-score [7]	PBM binding z-score [8]	PBM binding z-score [9]	PBM binding z-score [10]
CGTCCAAGGCCAATGCTAGGTCAGTGAAAGCATT	-0.0283	0.421	-0.963	-1.46	0.131	0.224	-0.267	0.552	-1.03	2.19
CTCGAAAGGTCGTGCTCAGGTGAGAATACCAAAC	0.69	1.89	0.151	0.41	2.63	3.35	0.0262	4.6	0.317	3.93
TAGCCTAGGTCACTCAGGGGCCAGTATAGAAAGC	1.65	3.3	0.795	0.141	1.5	1.73	-0.391	3.07	-0.348	3.99
ATATGTAGGTTAGCTGGGGTCATTAAGACTAGGC	7.01	6.64	3.24	2.7	2.8	5.91	3.46	5.15	1.22	3
TCTATTAGTTGATTAGGGCAATCGAAACAGCGGA	2.23	1.29	0.785	0.869	1.1	0.568	0.192	0.781	1.56	0.778
AGAATTAGGTTAAGATCAGGGAAACAGAATACAT	6.07	5.8	2.12	1.83	1.72	0.514	0.846	0.922	1.26	1.03
TGTCAAAGTTCAAAGGTAACGTCAGTATCCACAC	0.357	4.74	1.94	1.89	4.29	5.89	3.43	6.36	0.737	5.36
TAGCCTAGGTCATTCAGCGGCCAGTATAGAAAGC	1.69	2.65	0.127	-0.00854	2.11	1.94	-0.494	3.02	-0.474	3.92
CCTACTGGCCCATTCAGAGGTCATTGATCATATG	-0.184	0.996	-0.258	-0.298	2.98	4.67	2.7	4.14	1.58	2.81
ATCTCTAGGTAAAGATAGCTCAGTGAATGCAAAT	1.84	1.53	1.58	0.349	0.00125	-0.537	-0.0577	-0.292	0.787	-0.195
CCAGACAGGTGAGAAGGTAACTCGGCCTCGATTA	1.02	0.832	-0.526	-1.05	0.472	-0.382	-0.139	-0.0873	0.15	0.513
TCTTGTAGATCAATAGGGGTTAAGAAAGTGCGCT	2.59	1.26	1.26	1.11	1.01	3.87	0.265	2.8	0.509	1.2
CCTACTGGGCCATCCGGTCATTGATATCAACGTT	3.87	4.21	-0.352	-0.431	0.811	-0.0327	-0.0108	0.187	-0.315	1.42
CAGCCTAGGTCAGGGCCAGTGTAGGAGGAACGTT	1.13	1.58	-0.0989	-1.49	0.588	0.476	-0.524	1.01	-0.522	3.5
TGAATGTGGTTAAAGATCAGGGAACGTGGCGTCG	-0.308	0.475	0.142	1.06	0.818	-0.282	-0.00828	-0.185	0.484	-0.112
TCTTGTAGATCAATAGAGGTTACGAAAGTGCGCT	1.83	1.63	0.944	0.638	0.416	3.21	0.389	2.22	0.489	1.24
CTTTACGGGTCACTCCAGGTTATAGCATCGGAGT	4.09	4.57	1.34	1.05	2.31	5.1	0.416	3.97	0.111	3.96
ACTATTAGTGGACTTAGGGCAACCGATACGACGC	0.261	0.425	0.622	0.53	-0.531	-0.184	0.307	-0.1	0.447	0.196
AGTCAAAGTTCAGTACGAGGTAACGTAAAGCACG	-0.11	1.83	0.68	0.981	1.69	3.02	1.72	2.35	1.06	4.11
GATGCAGGGTCAGCTAGAGGCCAGAGTATGGAAA	0.505	1.63	-0.437	-1.46	2.73	3.3	-0.237	4.56	0.285	4.1
GATACAGGGTCAAGGCCAAAGTACGCGTATTGAT	2.58	4.27	2.3	0.743	3.07	4.48	0.731	5.02	1.25	4.5
AGTCAAAGTTCAACTAGGTAACGTAAGATATGCT	1.28	4.36	2.11	1.11	3.26	5.04	3.96	4.28	2.01	5.16
GGAACTAGGGCAAGTTGATAGCAGAGTTTGATGG	7.19	6.86	0.964	0.266	0.42	0.0404	0.803	-0.0697	-0.11	1.69
ATCTCTAGGTAACCAAATTCAGTGAATGCCGAAC	3.66	2.72	0.888	0.995	0.658	0.0913	0.615	0.166	0.995	0.377
